# Assay results as given in PubChem BioAssay (NCATS).
# Inconclusive results are not listed. Entries that show only a call come without a potency. Calls of active or inactive are those of the source. The call rests on the fitted dose curve; in most records, active means well fitted curve in the direction sought with a large enough effect; inconclusive means small, poorly fitted or top-dose-only effect, or another doubt; inactive means no such curve, though single readings can be large; an effect the other way counts as inactive or inconclusive.
# How the values were obtained:
# [1] = qHTS of pediatric cancer cell lines to identify multiple opportunities for drug repurposing: Confirmatory screen for DAOY cells (AID 1347114); further: nearly all actives have a fitted effect of over 65% in size
# In short: (§1)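 Viability measured as metabolically active cells via CellTiter-Glo luminescence following 48 hours of compound exposure, 11-point dilutions in confirmatory testing. 500-1,000 cells/well plated 5 hours before dosing; controls were DMSO and 2.3 µM bortezomib.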
# [2] = qHTS of pediatric cancer cell lines to identify multiple opportunities for drug repurposing: Confirmatory screen for NB-EBc1 cells (AID 1347115);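 further: cells exposed to compound for 48 h before the viability read; nearly all actives have a fitted effect of over 45% in size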; further: potency means the concentration at half of the fitted maximal effect
# In short: (§2)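 Cells (500-1,000/well) in growth media were settled 5 h at 37 degrees C, then given compounds for 48 h. Viability was read as CellTiter-Glo luminescence. Primary runs used MIPE at 11 points (0.78 nM-46 µM) and NPC at 8 points (0.59 nM-46 µM); follow-ups used 11 points.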
# [3] = qHTS of pediatric cancer cell lines to identify multiple opportunities for drug repurposing: Confirmatory screen for BT-37 cells (AID 1347117); further: nearly all actives have a fitted effect of over 55% in size; further: potency means the concentration at half of the fitted maximal effect
# In short: as §2
# [4] = qHTS of pediatric cancer cell lines to identify multiple opportunities for drug repurposing: Confirmatory screen for control Hh wild type fibroblast cells (AID 1347121); further: nearly all actives have a fitted effect of over 70% in size
# In short: as §2
# [5] = qHTS of pediatric cancer cell lines to identify multiple opportunities for drug repurposing: Confirmatory screen for U-2 OS cells (AID 1347122); further: nearly all actives have a fitted effect of over 65% in size; further: potency means the concentration at half of the fitted maximal effect
# In short: as §2
# [6] = qHTS of pediatric cancer cell lines to identify multiple opportunities for drug repurposing: Confirmatory screen for Rh41 cells (AID 1347123);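 further: 48 h compound exposure; nearly all actives have a fitted effect of over 60% in size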; further: potency means the concentration at half of the fitted maximal effect
# In short: as §2
# [7] = qHTS of pediatric cancer cell lines to identify multiple opportunities for drug repurposing: Confirmatory screen for Rh18 cells (AID 1347125); further: nearly all actives have a fitted effect of over 55% in size; further: potency means the concentration at half of the fitted maximal effect
# In short: as §2
# [8] = qHTS of pediatric cancer cell lines to identify multiple opportunities for drug repurposing: Confirmatory screen for Rh30 cells (AID 1347126); further: nearly all actives have a fitted effect of over 55% in size
# In short: as §2
# [9] = qHTS of pediatric cancer cell lines to identify multiple opportunities for drug repurposing: Confirmatory screen for OHS-50 cells (AID 1347128);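 further: compound exposure lasted 48 h at 37 degrees C; nearly all actives have a fitted effect of over 55% in size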; further: potency means the concentration at half of the fitted maximal effect
# In short: as §2
# [10] = test system: Zika virus NS2B-NS3 protease (unlinked); assay: Optimization of GU AMC qHTS for Zika virus inhibitors: Unlinked NS2B-NS3 protease assay (AID 1347151); further: nearly all actives have a fitted effect of over 80% in size; further: potency means the concentration at half of the fitted maximal effect
# In short: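 Noncovalent complex of NS2B hydrophilic domain and NS3 protease domain, 25 nM final, in 10 mM Tris-HCl pH 8.0, 0.01% Tween 20. AMC fluorescence change over 15 min at room temperature was fitted to a 4-parameter Hill equation.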
# [11] = test system: Zika virus NS2B-NS3 protease; assay: Primary screen GU AMC qHTS for Zika virus inhibitors (AID 1347154); further: nearly all actives have a fitted effect of over 70% in size; further: potency means the concentration at half of the fitted maximal effect
# In short: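 Unlinked Zika NS2B hydrophilic domain/NS3 protease domain noncovalent complex (25 nM final) in 10 mM Tris-HCl pH 8.0, 0.01% Tween 20, with AMC peptide substrate. Fluorescence (ex 340, em 450 nm) change over 15 min, room temperature; percent inhibition fitted to 4-parameter Hill equation.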
# [12] = qHTS of pediatric cancer cell lines to identify multiple opportunities for drug repurposing: Confirmatory screen for SJ-GBM2 cells (AID 1347116); further: nearly all actives have a fitted effect of over 60% in size; further: potency means the concentration at half of the fitted maximal effect
# In short: as §1
# [13] = qHTS of pediatric cancer cell lines to identify multiple opportunities for drug repurposing: Confirmatory screen for TC32 cells (AID 1347118);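 further: cells exposed to compound for 48 h before the read; nearly all actives have a fitted effect of over 65% in size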; further: potency means the concentration at half of the fitted maximal effect
# In short: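 qHTS, TC32, 48 h drug treatment, CellTiter-Glo luminescence as a proxy for metabolically active cells; primary top concentration 46 µM (MIPE 11-pt, NPC 8-pt); confirmatory 11-pt.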
# [14] = qHTS of pediatric cancer cell lines to identify multiple opportunities for drug repurposing: Confirmatory screen for RD cells (AID 1347124);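 further: cells exposed to compound for 48 h before viability readout; nearly all actives have a fitted effect of over 65% in size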
# In short: as §2
# Furin (Homo sapiens) = Furin (Homo sapiens) (UniProt P09958); assay: Furin counterscreen qHTS for Zika virus inhibitors (AID 1347149); further: nearly all actives have a fitted effect of over 70% in size; further: potency means the concentration at half of the fitted maximal effect
# Chain of Furin (Homo sapiens) (P09958 whole entry, looked up): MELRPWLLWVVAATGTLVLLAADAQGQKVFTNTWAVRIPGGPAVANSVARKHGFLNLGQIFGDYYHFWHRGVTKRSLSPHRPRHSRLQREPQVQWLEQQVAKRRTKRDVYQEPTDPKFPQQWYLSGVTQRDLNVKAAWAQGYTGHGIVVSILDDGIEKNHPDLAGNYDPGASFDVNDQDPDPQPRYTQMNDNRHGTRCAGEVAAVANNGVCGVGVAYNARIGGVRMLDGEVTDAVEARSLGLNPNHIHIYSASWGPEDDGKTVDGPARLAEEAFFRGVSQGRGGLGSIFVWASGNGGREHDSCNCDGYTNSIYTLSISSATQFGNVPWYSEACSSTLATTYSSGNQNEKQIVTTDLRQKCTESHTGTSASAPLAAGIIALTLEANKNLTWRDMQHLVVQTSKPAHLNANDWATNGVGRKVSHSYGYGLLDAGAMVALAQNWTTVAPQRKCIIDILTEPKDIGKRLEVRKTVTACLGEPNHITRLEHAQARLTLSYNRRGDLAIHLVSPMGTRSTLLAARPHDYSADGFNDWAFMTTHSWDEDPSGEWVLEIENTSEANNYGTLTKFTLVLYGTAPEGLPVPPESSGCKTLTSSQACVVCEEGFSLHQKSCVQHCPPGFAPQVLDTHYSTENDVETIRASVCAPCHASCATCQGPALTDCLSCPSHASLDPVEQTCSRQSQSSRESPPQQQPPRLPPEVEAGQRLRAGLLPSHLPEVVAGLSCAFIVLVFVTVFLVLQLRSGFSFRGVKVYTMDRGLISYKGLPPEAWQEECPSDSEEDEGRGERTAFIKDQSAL
# In short: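 Counterscreen measures cleavage of 2 microM BOC-RVRR-AMC, below its ~15 microM Km, by 5 nM full-length human furin at pH 7.0 after a 15-min compound preincubation. Inhibition derives from the 15-min fluorescence increase at 37C.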
# [15] = test system: Zika virus NS2B-NS3 protease (linked construct); assay: Confirmatory screen NINDS AMC qHTS for Zika virus inhibitors (AID 1347152); further: nearly all actives have a fitted effect of over 70% in size; further: potency means the concentration at half of the fitted maximal effect
# In short: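 Purified NS2B-NS3 protease with NS2B hydrophilic domain linked to NS3 protease domain by flexible linker, 1 nM final in 10 mM Tris-HCl pH 8.0, 0.01% Tween 20. Compounds preincubated 15 min, room temperature; Bz-Nle-KRR-AMC 10 microM (Km 18.3 µM); 15-min fluorescence change, 4-parameter Hill fit.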
# [16] = test system: Zika virus NS2B-NS3 protease (unlinked complex); assay: Confirmatory screen GU AMC qHTS for Zika virus inhibitors (AID 1347153); further: nearly all actives have a fitted effect of over 70% in size
# In short: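 Fluorescence change (ex 340/em 450 nm) over 15 min, ~20% substrate conversion, normalized to no-inhibitor and no-enzyme controls, then Hill-fitted. Unlinked protease at 25 nM; AMC peptide 10 µM.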
# [17] = biological target: N-terminal Xaa-Pro-Lys N-methyltransferase 1 (Homo sapiens) (UniProt Q9BV86); assay: qHTS Assay for Inhibitors of N-terminal methyltransferase 1 (NTMT1): LOPAC validation of the NTMT1 SAHH-coupled ThioGlo3 Assay (AID 1347143); further: potency means the concentration at half of the fitted maximal effect
# Chain of N-terminal Xaa-Pro-Lys N-methyltransferase 1 (Homo sapiens) (Q9BV86 whole entry, looked up): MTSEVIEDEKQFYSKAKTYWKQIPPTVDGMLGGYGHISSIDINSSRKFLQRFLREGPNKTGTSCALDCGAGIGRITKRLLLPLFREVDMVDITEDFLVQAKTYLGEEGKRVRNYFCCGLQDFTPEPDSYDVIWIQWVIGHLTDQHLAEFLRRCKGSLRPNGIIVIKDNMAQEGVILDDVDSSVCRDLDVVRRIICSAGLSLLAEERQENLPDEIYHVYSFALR
# In short: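 In this qHTS pilot against the LOPAC set, 125nM NTMT1 met compounds tested at multiple concentrations, and fluorescence was normalized to background.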
# [18] = Confirmatory screen GU Rhodamine qHTS for Zika virus inhibitors qHTS (AID 1347157)
# In short: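 Unlinked NS2B/NS3, 25 nM; Rhod110 peptide, 1.5 microM; compounds, up to 114 microM. Reaction run 15 min at RT in 10 mM Tris-HCl pH 8.0, 0.01% Tween 20; kinetic fluorescence change fitted with a 4-parameter Hill model.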
# [19] = ZIKV-mCherry secondary qHTS for Zika virus inhibitors (AID 1347158); further: top concentration of the series differs between compounds
# In short: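 This orthogonal imaging screen measured ZIKV-mCherry infection of Vero cells exposed to compound, MOI 1, 48-72 h. Percent infection came from segmented nuclei scored mCherry-positive above 3 SD of negative controls.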
smiles,measurement,setting,value
Cc1oncc1C(=O)Nc1ccc(C(F)(F)F)cc1,Potency,[1],inactive
same,Potency,[2],inactive
same,Potency,[3],inactive
same,Potency,[4],inactive
same,Potency,[5],inactive
same,Potency,[6],inactive
same,Potency,[7],inactive
same,Potency,[8],inactive
same,Potency,[9],inactive
same,Potency,[10],inactive
same,Potency,[11],inactive
Nc1nc2c(ncn2COCCO)c(=O)[nH]1,Potency,[1],inactive
same,Potency,[2],inactive
same,Potency,[12],inactive
same,Potency,[13],inactive
same,Potency,[4],inactive
same,Potency,[5],inactive
same,Potency,[6],inactive
same,Potency,[14],inactive
same,Potency,[7],inactive
same,Potency,[8],inactive
same,Potency,[9],inactive
same,Potency,[10],inactive
CO[C@@H]1[C@H](N(C)C(=O)c2ccccc2)C[C@H]2O[C@]1(C)n1c3ccccc3c3c4c(c5c6ccccc6n2c5c31)C(=O)NC4,Potency,[1],inactive
same,Potency,[4],inactive
same,Potency,[5],inactive
same,Potency,[6],inactive
same,Potency,[7],4.14 µM (active)
same,Potency,[8],inactive
Cc1c(C)c2c(c(C)c1O)CCC(C)(COc1ccc(CC3SC(=O)NC3=O)cc1)O2 (stereo unspecified),Potency,[2],inactive
same,Potency,[12],inactive
same,Potency,[3],inactive
same,Potency,[13],inactive
same,Potency,[4],inactive
same,Potency,[6],inactive
same,Potency,[14],inactive
same,Potency,[8],inactive
same,Potency,[11],inactive
NCCCC(N)(C(=O)O)C(F)F (stereo unspecified),Potency,[1],inactive
same,Potency,[2],inactive
same,Potency,[12],inactive
same,Potency,[3],inactive
same,Potency,[4],inactive
same,Potency,[5],inactive
same,Potency,[6],inactive
same,Potency,[14],inactive
same,Potency,[7],inactive
same,Potency,[8],inactive
same,Potency,[9],inactive
same,Potency,[10],inactive
CCN(CC)CCCC(C)Nc1ccnc2cc(Cl)ccc12 (stereo unspecified),Potency,[1],inactive
same,Potency,[2],inactive
same,Potency,[3],inactive
same,Potency,[13],inactive
same,Potency,[4],inactive
same,Potency,[5],inactive
same,Potency,[6],inactive
same,Potency,[14],inactive
same,Potency,[7],inactive
same,Potency,[8],inactive
same,Potency,[9],inactive
same,Potency,Furin (Homo sapiens),inactive
same,Potency,[10],15 µM (active)
same,Potency,[15],inactive
same,Potency,[16],inactive
same,Potency,[11],inactive
CN(C)c1ccc(C2Nc3ccc4ccccc4c3C3=C2C(=O)CC(C)(C)C3)cc1Br (stereo unspecified),Potency,[1],inactive
same,Potency,[2],42.7 µM (active)
same,Potency,[12],8.27 µM (active)
same,Potency,[13],15.1 µM (active)
same,Potency,[4],inactive
same,Potency,[14],inactive
same,Potency,[11],inactive
Cc1cn[nH]c1,Potency,[1],inactive
same,Potency,[2],inactive
same,Potency,[12],inactive
same,Potency,[3],inactive
same,Potency,[13],inactive
same,Potency,[4],inactive
same,Potency,[5],inactive
same,Potency,[6],inactive
same,Potency,[14],inactive
same,Potency,[7],inactive
same,Potency,[8],inactive
same,Potency,[9],inactive
same,Potency,[10],inactive
same,Potency,[11],inactive
COc1ccc(-c2oc3cc(OC)ccc3c2C(=O)c2ccc(C#N)cc2)cc1,Potency,[1],inactive
same,Potency,[12],inactive
same,Potency,[3],inactive
same,Potency,[4],inactive
same,Potency,[5],inactive
same,Potency,[6],inactive
same,Potency,[14],inactive
same,Potency,[7],inactive
same,Potency,[8],inactive
same,Potency,[9],inactive
NC(N)=NC(=O)c1nc(Cl)c(N)nc1N,Potency,[1],inactive
same,Potency,[2],inactive
same,Potency,[12],inactive
same,Potency,[4],inactive
same,Potency,[5],7.37 µM (active)
same,Potency,[6],inactive
same,Potency,[14],inactive
same,Potency,[7],inactive
same,Potency,[9],inactive
same,Potency,[17],50.1 µM (active)
same,Potency,[10],23.8 µM (active)
CCC(C)n1ncn(-c2ccc(N3CCN(c4ccc(OC[C@H]5CO[C@](Cn6cncn6)(c6ccc(Cl)cc6Cl)O5)cc4)CC3)cc2)c1=O (stereo partly specified),Potency,[2],inactive
same,Potency,[12],inactive
same,Potency,[13],3.29 µM (active)
same,Potency,[4],inactive
same,Potency,[6],11.7 µM (active)
same,Potency,[14],inactive
same,Potency,[7],inactive
same,Potency,[8],inactive
same,Potency,[11],inactive
O=C(NOC[C@H](O)CO)c1ccc(F)c(F)c1Nc1ccc(I)cc1F,Potency,[1],inactive
same,Potency,[12],inactive
same,Potency,[13],inactive
same,Potency,[4],inactive
same,Potency,[5],1.31 µM (active)
same,Potency,[14],inactive
same,Potency,[7],inactive
same,Potency,[8],inactive
same,Potency,[9],inactive
same,Potency,[11],inactive
Oc1cccc(-c2nc(N3CCOCC3)c3oc4ncccc4c3n2)c1,Potency,[2],13.5 µM (active)
same,Potency,[12],2.93 µM (active)
same,Potency,[3],0.851 µM (active)
same,Potency,[13],0.427 µM (active)
same,Potency,[6],0.522 µM (active)
same,Potency,[7],1.7 µM (active)
same,Potency,[9],3.02 µM (active)
Nc1nc2[nH]cc(CCc3ccc(C(=O)N[C@@H](CCC(=O)O)C(=O)O)cc3)c2c(=O)[nH]1,Potency,[1],inactive
same,Potency,[2],inactive
same,Potency,[13],0.465 µM (active)
same,Potency,[4],inactive
same,Potency,[5],inactive
same,Potency,[6],inactive
same,Potency,[14],inactive
same,Potency,[7],inactive
same,Potency,[8],inactive
same,Potency,[9],inactive
same,Potency,[11],inactive
COc1cc2nccc(Oc3ccc(NC(=O)NC4CC4)c(Cl)c3)c2cc1C(N)=O,Potency,[1],inactive
same,Potency,[2],inactive
same,Potency,[12],inactive
same,Potency,[13],14.7 µM (active)
same,Potency,[4],inactive
same,Potency,[6],5.85 µM (active)
same,Potency,[7],14.7 µM (active)
same,Potency,[8],inactive
CNCc1ccc(-c2[nH]c3cc(F)cc4c3c2CCNC4=O)cc1,Potency,[1],inactive
same,Potency,[12],inactive
same,Potency,[13],5.85 µM (active)
same,Potency,[4],inactive
same,Potency,[5],inactive
same,Potency,[6],16.5 µM (active)
same,Potency,[14],inactive
same,Potency,[7],inactive
same,Potency,[8],inactive
same,Potency,[9],inactive
same,Potency,[11],24.1 µM (active)
N=c1nc(N2CCCCC2)cc(N)n1O,Potency,[10],inactive
Nc1ccc(S(=O)(=O)Nc2ccnn2-c2ccccc2)cc1,Potency,[17],inactive
same,Potency,[10],inactive
same,Potency,[11],inactive
O=C(Nc1nc2ccccc2n1CCN1CCOCC1)c1cccc([N+](=O)[O-])c1,Potency,[10],inactive
CCCCNc1cc(C(=O)O)cc(S(N)(=O)=O)c1Oc1ccccc1,Potency,Furin (Homo sapiens),27 µM (active)
same,Potency,[10],29.9 µM (active)
same,Potency,[15],27.1 µM (active)
same,Potency,[16],inactive
Cc1cc(SCc2sc(-c3ccc(C(F)(F)F)cc3)nc2C)ccc1OCC(=O)O,Potency,Furin (Homo sapiens),inactive
same,Potency,[15],19.7 µM (active)
same,Potency,[18],2.48 µM (active)
same,Potency,[19],inactive
O=C(C1CC1)N1CC[C@@H](Cn2c(-c3ccc(-c4ccc5occc5c4)cc3)nc3cnccc32)C1,Potency,Furin (Homo sapiens),15.2 µM (active)
same,Potency,[15],24.1 µM (active)
same,Potency,[16],24.1 µM (active)
same,Potency,[11],10.8 µM (active)
